Data reported in the supplement of paper PMC8728848.
About 410 targets per protein were measured; listed, in parts, are those with the strongest signals and a random draw of the rest.

Columns and labels:
Assay in all cases: glycan array binding signal (z-score within array); higher = stronger binding
Settings in all cases: glycan notation: IUPAC condensed, linker removed
[1] = target: Fuc(a1-2)Gal(b1-3)GlcNAc(b1-2)Man(a1-3)[Fuc(a1-2)Gal(b1-3)GlcNAc(b1-2)Man(a1-6)]Man(b1-4)GlcNAc(b1-4)GlcNAc
Method in brief: (§1)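 Glycan array data came from 3228 arrays in the Consortium for Functional Glycomics database, and only arrays with an available protein sequence were kept. Glycan names were put into IUPAC-condensed notation, and columns mapping to the same glycan were averaged. The binding signal is a within-array Z-score, averaged across arrays of one protein sequence run at different concentrations or buffers and across linkers. A negative Z-score can be read as non-binding.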

[2] = target: Fuc(a1-2)Gal(b1-3)GlcNAc(b1-3)Gal(b1-4)Glc
Method in brief: as §1

[3] = target: Fuc(a1-2)Gal(b1-3)GlcNAc(b1-3)[Fuc(a1-3)[Gal(b1-4)]GlcNAc(b1-6)]Gal(b1-4)Glc
Method in brief: as §1

[4] = target: Fuc(a1-2)Gal(b1-3)[Fuc(a1-4)]GlcNAc(b1-2)Man(a1-3)[Fuc(a1-2)Gal(b1-3)[Fuc(a1-4)]GlcNAc(b1-2)Man(a1-6)]Man(b1-4)GlcNAc(b1-4)GlcNAc
Method in brief: as §1

Fuc(a1-2)Gal(b1-4)Glc = target: Fuc(a1-2)Gal(b1-4)Glc
Method in brief: as §1

[5] = target: Fuc(a1-2)Gal(b1-4)GlcNAc(b1-2)[Fuc(a1-2)Gal(b1-4)GlcNAc(b1-4)]Man(a1-3)[Fuc(a1-2)Gal(b1-4)GlcNAc(b1-2)Man(a1-6)]Man(b1-4)GlcNAc(b1-4)GlcNAc
Method in brief: as §1

[6] = target: Fuc(a1-2)Gal(b1-4)[Fuc(a1-3)]GlcNAc(b1-3)GalNAc
Method in brief: as §1

[7] = target: Fuc(a1-2)[Gal(a1-3)]Gal(b1-3)GlcNAc
Method in brief: as §1

[8] = target: Fuc(a1-2)[Gal(a1-3)]Gal(b1-4)GlcNAc
Method in brief: as §1

[9] = target: Fuc(a1-2)[GalNAc(a1-3)]Gal(b1-3)GlcNAc(b1-2)Man(a1-3)[Fuc(a1-2)[GalNAc(a1-3)]Gal(b1-3)GlcNAc(b1-2)Man(a1-6)]Man(b1-4)GlcNAc(b1-4)[Fuc(a1-6)]GlcNAc
Method in brief: as §1

[10] = target: Fuc(a1-2)[GalNAc(a1-3)]Gal(b1-4)GlcNAc
Method in brief: as §1

[11] = target: Fuc(a1-2)[GalNAc(a1-3)]Gal(b1-4)GlcNAc(b1-2)Man(a1-3)[Fuc(a1-2)[GalNAc(a1-3)]Gal(b1-4)GlcNAc(b1-2)Man(a1-6)]Man(b1-4)GlcNAc(b1-4)GlcNAc
Method in brief: as §1

[12] = target: Fuc(a1-3)[Gal3S(b1-4)]GlcNAc6S
Method in brief: as §1

[13] = target: Gal(a1-3)Fuc(a1-2)Gal(b1-4)GlcNAc(b1-3)[Gal(a1-3)Fuc(a1-2)Gal(b1-4)GlcNAc(b1-6)]GalNAc
Method in brief: as §1

Gal(a1-3)Gal(b1-4)GlcNAc = target: Gal(a1-3)Gal(b1-4)GlcNAc
Method in brief: as §1

[14] = target: Gal(a1-3)[Gal(a1-4)]Gal(b1-4)GlcNAc
Method in brief: as §1

Gal(a1-4)Gal(b1-4)Glc = target: Gal(a1-4)Gal(b1-4)Glc
Method in brief: as §1

Gal(a1-4)Gal(b1-4)GlcNAc = target: Gal(a1-4)Gal(b1-4)GlcNAc
Method in brief: as §1

[15] = target: Gal(a1-4)Gal(b1-4)GlcNAc(b1-3)Gal(b1-4)Glc
Method in brief: as §1

[16] = target: Gal(b1-3)GlcNAc(b1-2)[Gal(b1-3)GlcNAc(b1-6)]Man(a1-6)[Gal(b1-3)GlcNAc(b1-2)Man(a1-3)]Man(b1-4)GlcNAc(b1-4)GlcNAc
Method in brief: as §1

[17] = target: Gal(b1-3)GlcNAc(b1-3)Gal(b1-4)GlcNAc
Method in brief: as §1

Gal(b1-4)Gal = target: Gal(b1-4)Gal
Method in brief: as §1

Gal(b1-4)Glc6S = target: Gal(b1-4)Glc6S
Method in brief: as §1

[18] = target: Gal(b1-4)GlcNAc(b1-3)Gal(b1-4)GlcNAc
Method in brief: as §1

Gal(b1-6)Gal = target: Gal(b1-6)Gal
Method in brief: as §1

[19] = target: Gal3S(b1-4)[Fuc(a1-3)]Glc6S
Method in brief: as §1

Gal4S(b1-4)GlcNAc = target: Gal4S(b1-4)GlcNAc
Method in brief: as §1

Gal6S(b1-4)Glc = target: Gal6S(b1-4)Glc
Method in brief: as §1

GalNAc(b1-3)Gal = target: GalNAc(b1-3)Gal
Method in brief: as §1

GalNAc(b1-4)Gal(b1-4)Glc = target: GalNAc(b1-4)Gal(b1-4)Glc
Method in brief: as §1

Glc(b1-4)Glc = target: Glc(b1-4)Glc
Method in brief: as §1

Glc(b1-6)Glc = target: Glc(b1-6)Glc
Method in brief: as §1

[20] = target: GlcNAc(a1-6)Gal(b1-4)GlcNAc
Method in brief: as §1

[21] = target: GlcNAc(b1-2)[GlcNAc(b1-4)]Man(a1-3)[GlcNAc(b1-4)][GlcNAc(b1-2)[GlcNAc(b1-6)]Man(a1-6)]Man(b1-4)GlcNAc(b1-4)GlcNAc
Method in brief: as §1

[22] = target: GlcNAc(b1-4)Gal(b1-4)GlcNAc
Method in brief: as §1

[23] = target: Man(a1-2)Man(a1-3)[Man(a1-2)Man(a1-6)]Man(a1-6)[Man(a1-2)Man(a1-2)Man(a1-3)]Man(b1-4)GlcNAc(b1-4)GlcNAc
Method in brief: as §1

[24] = target: Man(a1-3)[Man(a1-6)]Man(a1-6)[Man(a1-2)Man(a1-3)]Man(b1-4)GlcNAc(b1-4)GlcNAc
Method in brief: as §1

[25] = target: Neu5Ac(a2-3)Gal(b1-3)GalNAc(b1-3)Gal(a1-4)Gal(b1-4)Glc
Method in brief: as §1

[26] = target: Neu5Ac(a2-3)Gal(b1-3)GlcNAc(b1-3)GalNAc
Method in brief: as §1

[27] = target: Neu5Ac(a2-3)Gal(b1-4)GlcNAc(b1-6)[Neu5Ac(a2-3)Gal(b1-3)]GalNAc
Method in brief: as §1

[28] = target: Neu5Ac(a2-3)Gal(b1-4)[Fuc(a1-3)]GlcNAc(b1-3)Gal
Method in brief: as §1

[29] = target: Neu5Ac(a2-3)Gal(b1-4)[Fuc(a1-3)]GlcNAc(b1-3)GalNAc
Method in brief: as §1

[30] = target: Neu5Ac(a2-6)Gal(b1-4)GlcNAc(b1-2)Man(a1-3)[Neu5Ac(a2-6)Gal(b1-4)GlcNAc(b1-2)Man(a1-6)]Man(b1-4)GlcNAc(b1-4)GlcNAc
Method in brief: as §1

[31] = target: Neu5Ac(a2-6)Gal(b1-4)GlcNAc(b1-3)Gal(b1-4)GlcNAc(b1-3)Gal(b1-4)GlcNAc
Method in brief: as §1

[32] = target: Neu5Ac9Ac(a2-3)Gal(b1-4)GlcNAc
Method in brief: as §1

B1: DCL-1 (Homo sapiens), Q8IX05 (protein)
chain: MLRAALPALLLPLLGLAAAAVADCPSSTWIQFQDSCYIFLQEAIKVESIEDVRNQCTDHGADMISIHNEEENAFILDTLKKQWKGPDDILLGMFYDTDDASFKWFDNSNMTFDKWTDQDDDEDLVDTCAFLHIKTGEWKKGNCEVSSVEGTLCKTAIPYKRKYLSDNHILISALVIASTVILTVLGAIIWFLYKKHSDSRFTTVFSTAPQSPYNEDCVLVVGEENEYPVQFD
[1]
  glycan array binding signal (z-score): 0.687
[2]
  glycan array binding signal (z-score): -0.715
[3]
  glycan array binding signal (z-score): 0.156
[4]
  glycan array binding signal (z-score): -0.488
Fuc(a1-2)Gal(b1-4)Glc
  glycan array binding signal (z-score): 0.028
[5]
  glycan array binding signal (z-score): -0.471
[6]
  glycan array binding signal (z-score): 1.87
[7]
  glycan array binding signal (z-score): 3.01
[8]
  glycan array binding signal (z-score): -0.77
[9]
  glycan array binding signal (z-score): -0.151
[10]
  glycan array binding signal (z-score): -0.734
[11]
  glycan array binding signal (z-score): 0.221
[12]
  glycan array binding signal (z-score): -0.491
[13]
  glycan array binding signal (z-score): 0.69
Gal(a1-3)Gal(b1-4)GlcNAc
  glycan array binding signal (z-score): 0.709
[14]
  glycan array binding signal (z-score): -0.245
Gal(a1-4)Gal(b1-4)Glc
  glycan array binding signal (z-score): -0.289
Gal(a1-4)Gal(b1-4)GlcNAc
  glycan array binding signal (z-score): 0.053
[15]
  glycan array binding signal (z-score): -0.496
[16]
  glycan array binding signal (z-score): 2.22
[17]
  glycan array binding signal (z-score): -0.606
Gal(b1-4)Gal
  glycan array binding signal (z-score): -0.028
Gal(b1-4)Glc6S
  glycan array binding signal (z-score): 0.595
[18]
  glycan array binding signal (z-score): 2.35
Gal(b1-6)Gal
  glycan array binding signal (z-score): -0.915
[19]
  glycan array binding signal (z-score): 0.532
Gal4S(b1-4)GlcNAc
  glycan array binding signal (z-score): -0.14
Gal6S(b1-4)Glc
  glycan array binding signal (z-score): 0.156
GalNAc(b1-3)Gal
  glycan array binding signal (z-score): -0.083
GalNAc(b1-4)Gal(b1-4)Glc
  glycan array binding signal (z-score): -0.041
Glc(b1-4)Glc
  glycan array binding signal (z-score): -0.786
Glc(b1-6)Glc
  glycan array binding signal (z-score): -0.407
[20]
  glycan array binding signal (z-score): 6.83
[21]
  glycan array binding signal (z-score): 0.126
[22]
  glycan array binding signal (z-score): -0.427
[23]
  glycan array binding signal (z-score): 2.43
[24]
  glycan array binding signal (z-score): 10.6
[25]
  glycan array binding signal (z-score): 3.04
[26]
  glycan array binding signal (z-score): -0.021
[27]
  glycan array binding signal (z-score): 0.223
[28]
  glycan array binding signal (z-score): 0.066
[29]
  glycan array binding signal (z-score): 5.12
[30]
  glycan array binding signal (z-score): 0.079
[31]
  glycan array binding signal (z-score): -1.67
[32]
  glycan array binding signal (z-score): 2.38
